Results taken from PubChem BioAssay AID1159580 (chemical genetic matrix, 2015).
Several values for one entry are separate records, joined by “and”; a condition that tells them apart may be missing. Equal values may be shown once. Out of some 5,500 compounds screened, about 2,000 (36%) were called active. Not shown: some 18% with an inconclusive outcome. No stated cut-off is given here; in the data, active means normalized growth mostly below about 0.91 (no sharp cut-off); inconclusive means no clear call, values can overlap the other calls; inactive means mostly above about 0.92. The list shows a part of the results.

Test: chemical genetic growth profiling, strain panel (AID 1159580);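 further: tested at 20 µM; growth read once vehicle control cultures reached saturation at 30 °C; 1 = growth at the plate median or of vehicle wells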
Conditions: S. cerevisiae deletion strains, growth OD

Measured: normalized growth

O=C(OCCNc1ccc([N+](=O)[O-])cn1)c1ccc([N+](=O)[O-])o1
0.885 (inactive) and 0.148 (active): locus YHR030C, strain SLT2, stronger effect = lower value
inactive: locus YAR019C, strain CDC15, stronger effect = lower value 0.898 | locus YBL105C, strain PKC1, stronger effect = lower value 0.927 | locus YBR135W, strain CKS1, stronger effect = lower value 0.922 | locus YBR136W, strain MEC1, stronger effect = lower value 0.919 | locus YBR160W, strain CDC28, stronger effect = lower value 0.92 | locus YDL017W, strain CDC7, stronger effect = lower value 0.932 | locus YDL028C, strain MPS1, stronger effect = lower value 0.917 | locus YDL101C, strain DUN1, stronger effect = lower value 0.947 and 0.908 | locus YDL108W, strain KIN28, stronger effect = lower value 0.922 | locus YDL134C, strain PPH21, stronger effect = lower value 0.961 | locus YDL214C, strain PRR2, stronger effect = lower value 0.742 | locus YDR054C, strain cdc34, stronger effect = lower value 0.898 | locus YDR150W, strain NUM1, stronger effect = lower value 0.866 | locus YDR477W, strain SNF1, stronger effect = lower value 0.829 | locus YEL061C, strain CIN8, stronger effect = lower value 0.931 | locus YER123W, strain YCK3, stronger effect = lower value 0.673 | locus YER133W, strain GLC7, stronger effect = lower value 0.771 | locus YFL009W, strain cdc4, stronger effect = lower value 0.903 | locus YFL029C, strain CAK1, stronger effect = lower value 0.894 | locus YFR003C, strain YPI1, stronger effect = lower value 0.924 | locus YFR028C, strain CDC14, stronger effect = lower value 0.91 | locus YGR040W, strain KSS1, stronger effect = lower value 0.735 | locus YGR052W, strain FMP48, stronger effect = lower value 0.735 | locus YGR229C, strain SMI1, stronger effect = lower value 0.979 | locus YHR079C, strain IRE1, stronger effect = lower value 0.67 | locus YHR082C, strain KSP1, stronger effect = lower value 0.914 | locus YHR205W, strain SCH9, stronger effect = lower value 0.663 | locus YIL147C, strain SLN1, stronger effect = lower value 0.931 | locus YJL095W, strain BCK1, stronger effect = lower value 0.677 | locus YJL128C, strain PBS2, stronger effect = lower value 0.895 | locus YJL157C, strain FAR1, stronger effect = lower value 0.788 | locus YJR016C, strain ILV3, stronger effect = lower value 0.942 | locus YJR043C, strain POL32, stronger effect = lower value 0.968 | locus YJR066W, strain TOR1, stronger effect = lower value 0.78 | locus YKL101W, strain HSL1, stronger effect = lower value 0.737 | locus YKL193C, strain SDS22, stronger effect = lower value 0.899 | locus YKL203C, strain TOR2, stronger effect = lower value 0.822 | locus YLR058C, strain SHM2 (second series), stronger effect = lower value 0.943 | locus YLR133W, strain CKI1, stronger effect = lower value 0.813 | locus YLR403W, strain SFP1, stronger effect = lower value 0.845 | locus YML094W, strain GIM5, stronger effect = lower value 0.896 | locus YMR001C, strain CDC5, stronger effect = lower value 0.915 | locus YMR205C, strain PFK2 (second series), stronger effect = lower value 0.884 | locus YMR277W, strain FCP1, stronger effect = lower value 0.904 | locus YMR307W, strain GAS1, stronger effect = lower value 0.817 | locus YNL006W, strain LST8, stronger effect = lower value 0.933 | locus YNL020C, strain ARK1, stronger effect = lower value 0.81 | locus YNL153C, strain GIM3, stronger effect = lower value 0.957 | locus YNL161W, strain CBK1, stronger effect = lower value 0.902 | locus YNL183C, strain NPR1, stronger effect = lower value 0.684 | locus YNL207W, strain RIO2, stronger effect = lower value 0.9 | locus YNL222W, strain SSU72, stronger effect = lower value 0.915 | locus YNL298W, strain CLA4 (second series), stronger effect = lower value 0.956 | locus YNL307C, strain MCK1 (second series), stronger effect = lower value 0.709 | locus YOL006C, strain TOP1, stronger effect = lower value 0.831 | locus YOL078W, strain AVO1, stronger effect = lower value 0.902 | locus YOL136C, strain PFK27, stronger effect = lower value 0.697 | locus YOR061W, strain CKA2, stronger effect = lower value 0.735 | locus YOR119C, strain RIO1, stronger effect = lower value 0.838 | locus YOR329C, strain SCD5, stronger effect = lower value 0.921 | locus YPL031C, strain PHO85, stronger effect = lower value 0.814 | locus YPL204W, strain HRR25, stronger effect = lower value 0.749 | locus YPL209C, strain IPL1, stronger effect = lower value 0.921 | locus YPL241C, strain CIN2, stronger effect = lower value 0.931 | locus YPR025C, strain CCL1, stronger effect = lower value 0.929 | locus YPR106W, strain ISR1, stronger effect = lower value 0.945 | locus YPR111W, strain DBF20, stronger effect = lower value 0.888 | locus YPR135W, strain CTF4, stronger effect = lower value 0.944 | strain NNK1, stronger effect = lower value 0.913 | strain TSCII, stronger effect = lower value 0.894
active: locus YAL013W, strain DEP1, stronger effect = lower value 0.848 | locus YBR229C, strain ROT2, stronger effect = lower value 0.816 | locus YCL061C, strain MRC1, stronger effect = lower value 0.86 | locus YDL132W, strain cdc53, stronger effect = lower value 0.888 | locus YDR052C, strain DBF4, stronger effect = lower value 0.81 | locus YDR226W, strain ADK1, stronger effect = lower value 0.887 | locus YFR019W, strain FAB1, stronger effect = lower value 0.583 | locus YGR078C, strain PAC10, stronger effect = lower value 0.786 | locus YGR092W, strain DBF2, stronger effect = lower value 0.17 | locus YHR087W, strain rtc3, stronger effect = lower value 0.744 | locus YJL187C, strain SWE1, stronger effect = lower value 0.86 | locus YJR066W, strain TOR1 (second series), stronger effect = lower value 0.391 | locus YJR075W, strain HOC1, stronger effect = lower value 0.795 | locus YKL048C, strain ELM1, stronger effect = lower value 0.772 | locus YKL067W, strain YNK1, stronger effect = lower value 0.708 | locus YLR039C, strain RIC1, stronger effect = lower value 0.449 | locus YLR085C, strain ARP6, stronger effect = lower value 0.727 | locus YLR113W, strain HOG1, stronger effect = lower value 0.444 | locus YLR262C, strain YPT6, stronger effect = lower value 0.703 | locus YML070W, strain DAK1, stronger effect = lower value 0.609 | locus YMR219W, strain ESC1, stronger effect = lower value 0.809 | locus YMR263W, strain SAP30, stronger effect = lower value 0.827 | locus YNL322C, strain KRE1, stronger effect = lower value 0.913 | locus YNR030W, strain Alg12, stronger effect = lower value 0.776 | locus YOR231W, strain MKK1, stronger effect = lower value 0.572 | locus YPL055C, strain LGE1, stronger effect = lower value 0.738 | locus YPL153C, strain RAD53, stronger effect = lower value 0.351 | locus YPL256C, strain CLN2, stronger effect = lower value 0.624
